# Data from PubChem BioAssay (Tox21).
# Values without a mark were called inactive. Records with an inconclusive call do not appear. Entries that show only a call come without a potency. Activity calls are given as the source filed them. Unless noted, the call rests on the fitted dose curve; in most records, active means well fitted curve in the direction sought with a large enough effect in the repeat runs; inconclusive means weak or mixed curves; inactive means flat fitted curve, though single readings scatter.
# How the values were obtained:
# [1] = qHTS assay to test for compound auto fluorescence at 535 nm (green) in HEK293 cells (AID 720680)
# [2] = qHTS assay to test for compound auto fluorescence at 460 nm (blue) in HEK293 cell free culture (AID 720681)
# Method in brief: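 Blue fluorescence (Ex 405/Em 460 nm, triamterene-equivalent) was read immediately after pin transfer of compound or DMSO into medium (DMEM, 10% FBS) without cells.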
# [3] = qHTS assay to test for compound auto fluorescence at 590 nm (red) in HEK293 cell free culture (AID 720683)
# Method in brief: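 Red-channel autofluorescence of compounds in culture medium (DMEM, 10% FBS), no cells, measured at 540/590 nm. Rose Bengal sodium is the reference fluorophore for equivalence.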
# [4] = qHTS assay to test for compound auto fluorescence at 590 nm (red) in HepG2 cell free culture (AID 720684)
# Method in brief: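 Cell-free; medium MEM + 10% FBS; compound or DMSO added by pintool; read Ex 540/Em 590 nm; Rose Bengal sodium as red reference fluorophore.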
# [5] = qHTS assay to test for compound auto fluorescence at 460 nm (blue) in HepG2 cell free culture (AID 720685)
# Method in brief: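 Cell-free plates of MEM plus 10% FBS received 23 nL compound or DMSO vehicle; blue-channel (405/460 nm) intensity scored against triamterene as reference fluorophore.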
# [6] = qHTS assay to test for compound auto fluorescence at 535 nm (green) in HepG2 cell free culture (AID 720686)
# [7] = qHTS assay to test for compound auto fluorescence at 460 nm (blue) in HepG2 cells (AID 720687)
# Method in brief: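 Blue-channel autofluorescence (Ex/Em 405/460 nm, triamterene-equivalent) was measured after 1 hr compound exposure at 37 C, 5% CO2. Cells were HepG2, plated overnight at 37 C in MEM plus 10% FBS.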
# [8] = target: Glucocorticoid receptor (Homo sapiens) (UniProt P04150); assay: qHTS assay to identify small molecule agonists of the glucocorticoid receptor (GR) signaling pathway (AID 720691; active means well fitted activation curve with a large enough effect in the signal ratio in the repeat runs, not every such curve was filed as active; the % refers to the signal ratio; further: potency means the concentration at half of the fitted maximal effect)
# Method in brief: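 HeLa GR-bla reporter line; cells pre-incubated 4 h, compound in DMSO 18 h at 37 C; LiveBLAzer B/G FRET substrate 2 h RT; fluorescence intensity read-out.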
# [9] = target: Glucocorticoid receptor (Homo sapiens) (UniProt P04150); assay: qHTS assay to identify small molecule antagonists of the glucocorticoid receptor (GR) signaling pathway (AID 720692; active means well fitted inhibition curve with a large enough effect in the signal ratio in the repeat runs, not every such curve was filed as active; the % refers to the signal ratio)
# Method in brief: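 Read-out: beta-lactamase FRET substrate fluorescence, 2 h at room temperature, in HeLa cells stably carrying a GRE-driven bla reporter. Compounds were co-incubated with 5 nM dexamethasone agonist (final) for 18 h at 37 C.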
# [10] = qHTS assay to test for compound auto fluorescence at 535 nm (green) in HEK293 cell free culture (AID 720682)
# Method in brief: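 Fluorescein serves as the green reference fluorophore; each compound's intrinsic emission at 535 nm (excitation 485 nm) is reported as an equivalent amount of that dye, measured in serum-containing DMEM without cells.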
# Sequence of Glucocorticoid receptor (Homo sapiens) (P04150 whole entry, looked up): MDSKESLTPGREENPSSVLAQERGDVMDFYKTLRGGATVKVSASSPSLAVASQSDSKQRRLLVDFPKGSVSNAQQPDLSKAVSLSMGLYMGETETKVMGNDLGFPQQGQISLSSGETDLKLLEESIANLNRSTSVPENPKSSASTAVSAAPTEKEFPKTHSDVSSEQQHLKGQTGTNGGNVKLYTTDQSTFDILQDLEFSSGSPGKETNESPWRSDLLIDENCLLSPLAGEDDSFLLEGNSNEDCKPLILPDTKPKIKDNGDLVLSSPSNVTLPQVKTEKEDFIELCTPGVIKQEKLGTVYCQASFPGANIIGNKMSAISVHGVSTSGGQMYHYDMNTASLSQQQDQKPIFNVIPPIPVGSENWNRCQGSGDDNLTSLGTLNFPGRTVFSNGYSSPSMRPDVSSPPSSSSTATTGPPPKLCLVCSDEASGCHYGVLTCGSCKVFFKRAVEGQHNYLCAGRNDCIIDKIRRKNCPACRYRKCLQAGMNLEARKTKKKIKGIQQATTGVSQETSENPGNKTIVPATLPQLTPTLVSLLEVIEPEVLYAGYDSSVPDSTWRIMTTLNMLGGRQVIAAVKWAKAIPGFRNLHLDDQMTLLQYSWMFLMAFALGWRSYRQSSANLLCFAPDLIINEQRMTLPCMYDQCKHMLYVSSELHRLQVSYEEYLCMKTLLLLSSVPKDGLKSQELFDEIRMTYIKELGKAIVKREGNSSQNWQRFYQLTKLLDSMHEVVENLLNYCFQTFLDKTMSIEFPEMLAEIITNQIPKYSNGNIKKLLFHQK
Structure (SMILES),outcome [1],outcome [2],outcome [3],outcome [4],outcome [5],outcome [6],outcome [7],Potency [8],Potency [9],outcome [10]
CCCCOCCOCCOCc1cc2c(cc1CCC)OCO2,inactive,inactive,inactive,inactive,inactive,inactive,inactive,,,
O=C(O)COc1nn(Cc2ccccc2)c2ccccc12,inactive,inactive,inactive,inactive,inactive,inactive,inactive,inactive,inactive,
CCOC(=O)c1cccc(N)c1,inactive,,inactive,inactive,inactive,inactive,inactive,,,inactive
O=[N+]([O-])c1ccc(F)cc1F,inactive,inactive,inactive,inactive,inactive,inactive,inactive,,,
CC(C)(O)C(=O)c1ccccc1,inactive,inactive,inactive,inactive,inactive,inactive,inactive,,inactive,
CCCCC/C=C\CCC=O,inactive,inactive,inactive,inactive,inactive,inactive,inactive,inactive,inactive,
CC(=O)CC(C)(C)C1CCCCC1,inactive,inactive,inactive,inactive,inactive,inactive,inactive,,,
N[C@H]1CN(c2c(F)cc3c(=O)c(C(=O)O)cn(C4C[C@H]4F)c3c2Cl)CC12CC2 (stereo partly drawn),inactive,inactive,inactive,inactive,inactive,inactive,inactive,inactive,inactive,
COC(=O)[C@@H](N)Cc1ccc(O)c(O)c1,inactive,inactive,inactive,inactive,inactive,inactive,inactive,,,
CCCCCCCCCCCCN(CCCCCCCCCCCC)CCCCCCCCCCCC,inactive,inactive,inactive,inactive,inactive,inactive,inactive,,,
CC(=O)OC/C=C(\C)CC/C=C(\C)CCC=C(C)C,inactive,inactive,inactive,inactive,inactive,inactive,inactive,,,
COC(C)(C)CCCC(C)CC=O (stereo not drawn),inactive,inactive,inactive,inactive,inactive,inactive,inactive,,inactive,
NC(=O)c1cn(Cc2c(F)cccc2F)nn1,inactive,inactive,inactive,inactive,inactive,inactive,inactive,,,
NS(=O)(=O)c1cc2c(cc1Cl)NC(C1CC3C=CC1C3)NS2(=O)=O (stereo not drawn),inactive,inactive,inactive,inactive,inactive,inactive,inactive,,inactive,
O=S(O)CO,inactive,inactive,inactive,inactive,inactive,inactive,inactive,,,
CN(C(=O)c1c(O)c2ccccc2n(C)c1=O)c1ccccc1,inactive,inactive,inactive,inactive,inactive,inactive,inactive,inactive,inactive,
NCCCNCCSP(=O)(O)O,inactive,inactive,inactive,inactive,inactive,inactive,inactive,inactive,,
Cc1cccc(C)c1NC(=O)C(C)N (stereo not drawn),inactive,inactive,inactive,inactive,inactive,inactive,inactive,,inactive,
CCOC(=O)CC(C)=O,inactive,inactive,inactive,inactive,inactive,inactive,inactive,,,
NC(=O)COCCN1CCN(C(c2ccccc2)c2ccc(Cl)cc2)CC1 (stereo not drawn),inactive,inactive,inactive,inactive,inactive,inactive,inactive,inactive,inactive,

Structure (SMILES),outcome [1],outcome [2],outcome [3],outcome [4],outcome [5],outcome [6],outcome [7],Potency [8],Potency [9],outcome [10]
CCc1ccc(O)c(OC)c1,inactive,inactive,inactive,inactive,inactive,inactive,inactive,,inactive,
O=Cc1cccc([N+](=O)[O-])c1,inactive,inactive,inactive,inactive,inactive,inactive,inactive,inactive,inactive,
CC1(C)C(O)C(C)(C)C1O (stereo not drawn),inactive,inactive,inactive,inactive,inactive,inactive,inactive,,inactive,inactive
CN(C)CCCSc1ccccc1NC(=O)/C=C/c1ccccc1,inactive,inactive,inactive,inactive,inactive,inactive,inactive,,inactive,inactive
CC(=O)Nc1c(I)cc(I)c(C(=O)O)c1I,inactive,inactive,inactive,inactive,inactive,inactive,inactive,inactive,inactive,
CC(C)(CC(=O)O)C(=O)O,inactive,inactive,inactive,inactive,inactive,inactive,inactive,,,
COc1nc(N)nc2c1ncn2[C@@H]1O[C@H](CO)[C@@H](O)[C@@H]1O,inactive,inactive,inactive,inactive,inactive,inactive,inactive,,inactive,inactive
CC(=O)Nc1ccc(S(N)(=O)=O)cc1,inactive,inactive,inactive,inactive,inactive,inactive,inactive,inactive,inactive,
O=C(O)CCCl,inactive,inactive,inactive,inactive,inactive,inactive,inactive,inactive,inactive,
Nc1c2c(nc3ccccc13)CCCC2O (stereo not drawn),inactive,inactive,inactive,inactive,inactive,inactive,inactive,inactive,inactive,
CC(=O)OCC(=O)[C@@]1(O)CCC2C3CCC4=CC(=O)CC[C@]4(C)C3[C@@H](O)C[C@@]21C (stereo partly drawn),inactive,inactive,inactive,inactive,inactive,inactive,inactive,0.134 µM (active),,
COC(=O)NN,inactive,inactive,inactive,inactive,inactive,inactive,inactive,inactive,inactive,
CCOC(=O)C(=O)OCC,inactive,inactive,inactive,inactive,inactive,inactive,inactive,,inactive,inactive
O=C(CCCN1CCC(O)(c2cccc(C(F)(F)F)c2)CC1)c1ccc(F)cc1,inactive,inactive,inactive,inactive,inactive,inactive,inactive,inactive,inactive,
CCCCCSCCCCC,inactive,inactive,inactive,inactive,inactive,inactive,inactive,,,
Cc1c(O)cccc1O,inactive,inactive,inactive,inactive,inactive,inactive,inactive,,,
CC/C=C\CC/C=C/C(OCC)OCC,inactive,inactive,inactive,inactive,inactive,inactive,inactive,,,
CC(C)(c1ccc(O)cc1)c1ccc(O)cc1,inactive,inactive,inactive,inactive,inactive,inactive,inactive,,,
CN1CC(=O)NC1=N,inactive,,inactive,inactive,inactive,inactive,inactive,,inactive,inactive
